Experimental data from PubChem BioAssay (NCATS).
Results filed as inconclusive are left out. Entries that show only a call come without a potency. Activity calls are given as the source filed them. Unless noted, calls come from the whole dose curve; as a rule, active = well fitted curve in the direction sought with a large enough effect; inconclusive = small, poorly fitted or top-dose-only effect, or another doubt; inactive = no such curve, though single readings can be large; an effect the other way counts as inactive or inconclusive.

Tests used:
[1] = P-glycoprotein substrates identified in KB-8-5-11 adenocarcinoma cell line, qHTS therapeutic library screen (AID 1346987); note: nearly all actives have a fitted effect of over 65% in size; note: potency is the fitted concentration of half-maximal effect
In short: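 Steps: plate 500 KB-8-5-11 cells/well in DMEM + 10% FCS (colchicine removed); pin compounds in dose-response; incubate 72 h, 37 degree C, 5% CO2; add CellTiter-Glo, 5 min; read luminescence.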

[2] = target: Cytochrome P450 2D6 (Homo sapiens) (UniProt P10635); assay: Cytochrome P450 family 2 subfamily D member 6 (CYP2D6) small molecule antagonists: luciferase biochemical (cell-free) qHTS assay (AID 1645840; active = well fitted curve in the direction sought with a large enough effect in the repeat runs; an effect the other way counts as inactive or inconclusive; note: nearly all actives have a fitted effect of over 55% in size)
Cytochrome P450 2D6 (Homo sapiens), sequence (P10635 whole entry, looked up): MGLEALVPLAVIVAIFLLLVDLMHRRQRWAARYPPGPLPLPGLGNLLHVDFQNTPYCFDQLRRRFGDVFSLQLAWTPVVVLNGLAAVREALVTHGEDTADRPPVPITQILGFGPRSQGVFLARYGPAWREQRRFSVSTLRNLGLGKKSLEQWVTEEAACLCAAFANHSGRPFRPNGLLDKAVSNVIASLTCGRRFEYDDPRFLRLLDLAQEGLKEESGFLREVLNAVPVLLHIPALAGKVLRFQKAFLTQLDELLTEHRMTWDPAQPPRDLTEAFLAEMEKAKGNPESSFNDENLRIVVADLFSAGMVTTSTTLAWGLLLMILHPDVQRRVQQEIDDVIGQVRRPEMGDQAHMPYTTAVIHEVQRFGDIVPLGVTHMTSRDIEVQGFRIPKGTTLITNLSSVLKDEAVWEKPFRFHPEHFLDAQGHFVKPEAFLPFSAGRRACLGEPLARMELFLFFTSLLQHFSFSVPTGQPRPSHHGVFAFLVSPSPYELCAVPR
In short: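 P450-Glo luminescent screen: recombinant CYP2D6 enzyme–proluciferin substrate mix preincubated with compound 10 min at room temperature, then NADPH regeneration added for 1 h at room temperature. Detection reagent added for 20 min; luciferin light read as relative luminescence units.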

[3] = target: Cytochrome P450 2C9 (Homo sapiens) (UniProt P11712); assay: Cytochrome P450 family 2 subfamily C member 9 (CYP2C9) small molecule antagonists: luciferase biochemical (cell-free) qHTS assay (AID 1645842; active = well fitted curve in the direction sought with a large enough effect in the repeat runs; an effect the other way counts as inactive or inconclusive; note: potency is the fitted concentration of half-maximal effect; nearly all actives have a fitted effect of over 55% in size)
Cytochrome P450 2C9 (Homo sapiens), sequence (P11712 whole entry, looked up): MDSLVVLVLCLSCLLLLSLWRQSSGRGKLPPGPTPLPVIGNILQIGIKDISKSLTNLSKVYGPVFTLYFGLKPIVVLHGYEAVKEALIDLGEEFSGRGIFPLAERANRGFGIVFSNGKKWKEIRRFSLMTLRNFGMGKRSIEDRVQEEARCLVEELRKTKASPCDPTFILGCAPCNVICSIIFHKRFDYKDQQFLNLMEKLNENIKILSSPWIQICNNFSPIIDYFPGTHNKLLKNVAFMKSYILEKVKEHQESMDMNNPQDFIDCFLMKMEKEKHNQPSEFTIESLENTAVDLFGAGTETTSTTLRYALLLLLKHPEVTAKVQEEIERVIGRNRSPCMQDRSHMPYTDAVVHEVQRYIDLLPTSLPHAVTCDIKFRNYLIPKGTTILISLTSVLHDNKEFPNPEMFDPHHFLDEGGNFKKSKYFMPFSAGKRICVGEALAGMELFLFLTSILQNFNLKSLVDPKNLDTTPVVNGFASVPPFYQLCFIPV
In short: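 Luminescence, after 20 min with luciferin detection reagent, reflected CYP2C9 turnover during a 1 h NADPH-driven reaction at 37C. Enzyme-substrate mix contained 0.4% bovine serum albumin and was preincubated with compound 10 min at room temperature.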

[4] = system: Zika virus NS2B-NS3 protease; assay: Primary screen GU AMC qHTS for Zika virus inhibitors (AID 1347154); note: nearly all actives have a fitted effect of over 70% in size
In short: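 Fluorogenic AMC-substrate cleavage by noncovalent NS2B-NS3 protease complex (25 nM, pH 8.0 Tris buffer with Tween 20) followed for 15 minutes at room temperature (~20% conversion). Percent inhibition from ex340/em450 signal change, fitted by 4-parameter Hill equation.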

[5] = target: Glutathione peroxidase 1 (Homo sapiens) (UniProt P07203); assay: Primary qHTS Assay for Inhibitors of Recombinant Selenoprotein Glutathione Peroxidase 1 (GPX1) (AID 1845191); note: nearly all actives have a fitted effect of over 65% in size
Glutathione peroxidase 1 (Homo sapiens), sequence (P07203 whole entry, looked up): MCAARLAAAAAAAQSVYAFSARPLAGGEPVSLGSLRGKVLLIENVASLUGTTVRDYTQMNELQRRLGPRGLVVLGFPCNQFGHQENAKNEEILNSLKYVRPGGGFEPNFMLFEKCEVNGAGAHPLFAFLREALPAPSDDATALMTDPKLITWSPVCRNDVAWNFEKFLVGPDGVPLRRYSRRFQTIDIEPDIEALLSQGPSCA
In short: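 10 nM GPX1 + cpd, 30 min RT; start w/ 1 mM GSH, 0.5 mM cumene hydroperoxide, 0.5 mM NADPH, 100 nM GR, 0.01% BSA; buffer 50 mM Tris-HCl pH 7.5, 2 mM EDTA, 150 mM NaCl; Fl 340/450, 0 & 15 min.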

[6] = Primary qHTS for inhibitors of nuclear receptor binding SET domain protein 2 (NSD2) in an isogenic RCH-ACV NSD2 p.E1099K mutant (9B) (AID 1645876); note: nearly all actives have a fitted effect of over 70% in size; note: potency is the fitted concentration of half-maximal effect
[7] = Primary qHTS for inhibitors of nuclear receptor binding SET domain protein 2 (NSD2) in an RCH-ACV wild type WT cells (2C) (AID 1645877); note: nearly all actives have a fitted effect of over 70% in size; note: potency is the fitted concentration of half-maximal effect
[8] = target: N-terminal Xaa-Pro-Lys N-methyltransferase 1 (Homo sapiens) (UniProt Q9BV86); assay: Confirmatory qHTS for Inhibitors of N-terminal methyltransferase 1 (NTMT1): MTaseGlo Assay (AID 1645874); note: potency is the fitted concentration of half-maximal effect; nearly all actives have a fitted effect of over 65% in size
N-terminal Xaa-Pro-Lys N-methyltransferase 1 (Homo sapiens), sequence (Q9BV86 whole entry, looked up): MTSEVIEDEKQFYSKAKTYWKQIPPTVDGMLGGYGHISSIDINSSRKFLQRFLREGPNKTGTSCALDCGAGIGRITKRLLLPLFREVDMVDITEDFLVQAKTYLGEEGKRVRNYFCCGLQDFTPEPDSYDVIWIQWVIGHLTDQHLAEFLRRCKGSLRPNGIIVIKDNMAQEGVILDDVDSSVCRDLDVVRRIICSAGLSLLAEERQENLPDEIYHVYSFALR
In short: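 Luminescent MTase-Glo read-out of SAH. 125 nM NTMT1, 100 uM SAM, 1 uM SPKRIA substrate, 30 min RT reaction after 15 min compound preincubation. Normalized to no-enzyme and DMSO controls; Hill fit.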

[9] = target: Catechol O-methyltransferase (Homo sapiens) (UniProt P21964); assay: Confirmatory Screen for Target Class Profiling of Small Molecule Inhibitors of Methyltransferases (AID 1745852; calls by dose curve; note: potency is the fitted concentration of half-maximal effect); conditions: MTase-Glo luminescence, SAH detection, recombinant enzyme; measured here: COMT max response; stronger effect = lower value
Catechol O-methyltransferase (Homo sapiens), sequence (P21964 whole entry, looked up): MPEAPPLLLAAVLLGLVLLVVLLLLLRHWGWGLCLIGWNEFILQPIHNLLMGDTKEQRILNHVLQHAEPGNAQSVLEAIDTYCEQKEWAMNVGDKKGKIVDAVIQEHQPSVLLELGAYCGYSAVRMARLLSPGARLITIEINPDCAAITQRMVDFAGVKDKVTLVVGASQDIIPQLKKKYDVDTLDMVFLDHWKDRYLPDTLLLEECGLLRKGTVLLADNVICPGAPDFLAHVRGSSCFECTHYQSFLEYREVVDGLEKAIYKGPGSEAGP

[10] = target: Guanidinoacetate N-methyltransferase (Homo sapiens) (UniProt Q14353); assay: as above; conditions: activity change, negative = inhibition: at 57.3 µM (top of the series) unless noted
[11] = target: Nicotinamide N-methyltransferase (Homo sapiens) (UniProt P40261); assay: as above; conditions: MTase-Glo luminescence, SAH detection, recombinant enzyme; measured here: NNMT max response; stronger effect = lower value
Nicotinamide N-methyltransferase (Homo sapiens), sequence (P40261 whole entry, looked up): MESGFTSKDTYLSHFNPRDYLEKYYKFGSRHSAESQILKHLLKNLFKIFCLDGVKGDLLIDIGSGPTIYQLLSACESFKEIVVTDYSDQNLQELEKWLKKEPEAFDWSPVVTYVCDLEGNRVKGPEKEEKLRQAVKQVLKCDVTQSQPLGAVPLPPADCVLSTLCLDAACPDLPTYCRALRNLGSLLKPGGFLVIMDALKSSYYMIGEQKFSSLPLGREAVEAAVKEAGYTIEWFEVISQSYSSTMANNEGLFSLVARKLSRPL

[12] = target: Phenylethanolamine N-methyltransferase (Homo sapiens) (UniProt P11086); assay: as above; conditions: MTase-Glo luminescence, SAH detection, recombinant enzyme; measured here: PNMT max response; stronger effect = lower value
Phenylethanolamine N-methyltransferase (Homo sapiens), sequence (P11086 whole entry, looked up): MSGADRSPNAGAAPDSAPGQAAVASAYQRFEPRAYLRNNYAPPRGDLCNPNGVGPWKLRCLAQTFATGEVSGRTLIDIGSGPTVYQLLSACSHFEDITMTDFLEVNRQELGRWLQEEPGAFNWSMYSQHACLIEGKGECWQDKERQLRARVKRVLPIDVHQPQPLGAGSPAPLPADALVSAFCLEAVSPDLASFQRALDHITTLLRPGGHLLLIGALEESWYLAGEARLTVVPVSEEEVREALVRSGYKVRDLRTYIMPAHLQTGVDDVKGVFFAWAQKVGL

[13] = qHTS drug screen for cell cycle checkpoint inhibitors in PARPi-resistant BRCA-mutant ovarian cancer cell lines. (AID 1963452; calls by dose curve); conditions: PEO1/OlaR viability, CellTiter-Glo luminescence, 96 h, stronger effect = lower value
In short: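 PEO1, PEO4 and PEO1/OlaR ovarian cancer cells, 600 per well, exposed 96 h at 37C to a dilution series. Viability read by CellTiter-Glo luminescence, normalized to DMSO and empty wells; activity summarized as Z-AUC.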

[14] = target: Tyrosine-protein kinase Yes (Homo sapiens) (UniProt P07947); assay: qHTS for small molecule inhibitors of Yes1 kinase: Primary Screen (AID 686947); note: potency is the fitted concentration of half-maximal effect; nearly all actives have a fitted effect of over 60% in size
Tyrosine-protein kinase Yes (Homo sapiens), sequence (P07947 whole entry, looked up): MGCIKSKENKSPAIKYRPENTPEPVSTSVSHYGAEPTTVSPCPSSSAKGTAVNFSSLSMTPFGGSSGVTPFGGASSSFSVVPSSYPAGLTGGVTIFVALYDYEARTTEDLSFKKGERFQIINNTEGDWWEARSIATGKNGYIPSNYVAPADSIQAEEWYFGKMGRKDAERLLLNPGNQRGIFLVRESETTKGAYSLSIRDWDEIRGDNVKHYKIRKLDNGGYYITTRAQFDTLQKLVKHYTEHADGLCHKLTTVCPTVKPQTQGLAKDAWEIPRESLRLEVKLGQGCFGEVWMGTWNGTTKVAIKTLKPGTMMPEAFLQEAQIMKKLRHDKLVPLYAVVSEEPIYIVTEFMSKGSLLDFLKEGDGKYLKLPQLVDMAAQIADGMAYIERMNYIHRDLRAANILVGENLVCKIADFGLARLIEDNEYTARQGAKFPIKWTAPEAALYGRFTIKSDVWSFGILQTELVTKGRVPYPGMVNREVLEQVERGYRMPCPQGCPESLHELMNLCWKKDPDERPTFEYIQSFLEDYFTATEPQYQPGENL
In short: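 Yes1 (4 nM) preincubated 20 min with compound, then 60 min room-temperature reaction with 0.1 mM ATP and 0.3 mg/mL poly(E4Y) in pH 7.5 Tris, 10 mM MgCl2. ADP measured by ADP-Glo luminescence, normalised to enzyme/no-enzyme controls.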

[15] = qHTS for small molecule inhibitors of Yes1 kinase: Counter Assay (AID 686950);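 note: no kinase present so only ADP-Glo detection of a fixed ADP amount is tested; luminescence from ADP-Glo reporting ADP in a fixed ATP and ADP mixture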
In short: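 Luminescence read-out from ADP-Glo quantifies a fixed ADP amount (0.02 mM ADP with 0.08 mM ATP) after 60 min at room temperature; signal is normalized between DMSO wells with ATP/ADP and with 0.1 mM ATP alone.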

[16] = target: Atrial natriuretic peptide receptor 1 (Homo sapiens) (UniProt P16066); assay: Natriuretic polypeptide receptor (hNpr1) antagonism - Pilot CMLD screen (AID 1347052; calls by dose curve;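 note: HEK293 cells with hNpr1 stimulated by hNppA peptide at 0.1 nM; cGMP level read as GloSensor luciferase luminescence after agonist stimulation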)
Atrial natriuretic peptide receptor 1 (Homo sapiens), sequence (P16066 whole entry, looked up): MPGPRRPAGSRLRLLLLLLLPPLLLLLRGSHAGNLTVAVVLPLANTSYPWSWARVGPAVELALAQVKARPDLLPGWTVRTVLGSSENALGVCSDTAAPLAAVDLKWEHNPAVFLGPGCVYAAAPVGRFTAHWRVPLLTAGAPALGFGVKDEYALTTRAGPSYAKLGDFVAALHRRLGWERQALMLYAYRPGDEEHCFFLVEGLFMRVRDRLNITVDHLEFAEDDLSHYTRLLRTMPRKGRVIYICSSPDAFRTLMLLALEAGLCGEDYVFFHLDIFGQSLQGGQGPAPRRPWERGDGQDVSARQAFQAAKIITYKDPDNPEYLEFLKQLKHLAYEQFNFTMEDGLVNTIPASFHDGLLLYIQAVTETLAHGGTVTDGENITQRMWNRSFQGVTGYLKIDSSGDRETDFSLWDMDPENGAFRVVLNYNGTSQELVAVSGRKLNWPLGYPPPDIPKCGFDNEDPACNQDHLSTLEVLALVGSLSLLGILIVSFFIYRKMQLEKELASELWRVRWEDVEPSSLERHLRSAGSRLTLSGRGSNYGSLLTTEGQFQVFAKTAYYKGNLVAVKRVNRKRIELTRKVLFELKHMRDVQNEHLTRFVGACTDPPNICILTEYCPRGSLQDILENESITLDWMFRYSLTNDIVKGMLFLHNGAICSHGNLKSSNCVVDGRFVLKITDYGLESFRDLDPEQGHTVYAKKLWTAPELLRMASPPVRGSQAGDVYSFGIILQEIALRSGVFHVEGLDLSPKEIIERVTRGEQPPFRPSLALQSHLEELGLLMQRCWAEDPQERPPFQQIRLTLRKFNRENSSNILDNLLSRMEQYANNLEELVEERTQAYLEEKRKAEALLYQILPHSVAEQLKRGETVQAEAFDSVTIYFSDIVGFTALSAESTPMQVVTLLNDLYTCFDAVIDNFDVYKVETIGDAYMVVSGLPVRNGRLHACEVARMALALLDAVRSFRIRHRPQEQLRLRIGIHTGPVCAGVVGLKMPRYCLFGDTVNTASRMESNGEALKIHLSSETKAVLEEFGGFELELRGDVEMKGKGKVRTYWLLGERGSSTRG

[17] = target: Phospholipid hydroperoxide glutathione peroxidase GPX4 (Homo sapiens) (UniProt P36969); assay: Primary qHTS Assay for Inhibitors of Recombinant Selenoprotein Glutathione Peroxidase 4 (GPX4) (AID 1845192); conditions: outcome: dose series up to 50 µM unless noted; note: potency is the fitted concentration of half-maximal effect; nearly all actives have a fitted effect of over 65% in size
Phospholipid hydroperoxide glutathione peroxidase GPX4 (Homo sapiens), sequence (P36969 whole entry, looked up): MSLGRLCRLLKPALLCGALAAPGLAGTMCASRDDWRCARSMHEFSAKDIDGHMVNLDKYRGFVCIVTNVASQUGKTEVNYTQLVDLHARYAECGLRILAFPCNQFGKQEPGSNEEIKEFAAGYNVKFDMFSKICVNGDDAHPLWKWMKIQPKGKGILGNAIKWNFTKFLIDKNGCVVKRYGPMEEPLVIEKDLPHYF
In short: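 NADPH consumption, followed by fluorescence at 340/450 nm between 0 and 15 min, reports GPX4 activity via coupled glutathione reductase (100 nM). Enzyme 200 nM was pre-exposed to compound 30 min; 0.5 mM cumene hydroperoxide and 1 mM GSH served as substrates.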

CC1CN(CC(=O)Nc2ccc3c(c2)Cc2cccc(-c4cc(=O)cc(N5CCOCC5)o4)c2S3)CC(C)O1 (centres undefined)
Potency [1]: inactive
Potency [2]: inactive
Potency [3]: 2.68 µM (active)

O=C1NC(=O)c2cc(Nc3ccc(F)cc3)c(Nc3ccc(F)cc3)cc21
Potency [1]: 14.6 µM (active)
Potency [4]: inactive
Potency [5]: inactive

O=c1cc(-c2ccc(O)cc2)oc2cc(OC3OC(CO)C(O)C(O)C3O)c(C3OC(CO)C(O)C(O)C3O)c(O)c12 (centres undefined)
Potency [1]: inactive
Potency [6]: inactive
Potency [7]: inactive
Potency [5]: inactive

CN(C)c1ccc(Nc2c3ccc(NC(=O)CCN4CCCC4)cc3nc3cc(NC(=O)CCN4CCCC4)ccc23)cc1
Potency [1]: inactive
Potency [8]: 6.49 µM (active)
activity [9]: -13%
Potency [10]: 24.1 µM (active)
activity [11]: -39.2%
activity [12]: -14.2%
Potency [5]: inactive

Cc1ccc(NC(=O)Nc2nnc(Sc3ncnc4cc(OCCCN5CCOCC5)ccc34)s2)cc1
Potency [1]: inactive
Potency [6]: 3.66 µM (active)
Potency [7]: 5.17 µM (active)
Potency [5]: inactive
Z-AUC [13]: -0.628 (inactive)
Z-AUC ([13]; measured here: PEO1 parental Z-AUC): 0.369
Z-AUC ([13]; measured here: PEO4 Z-AUC): 0.158

O=Nc1c2[nH]c3ccccc3nc-2c2ccccc12
Potency [1]: inactive
Potency [6]: 13 µM (active)
Potency [5]: inactive

NS(=O)(=O)c1cccc(N=Cc2c(O)[nH]c3ccccc23)c1
Potency [14]: 10.4 µM (active)
outcome [15]: inactive
Potency [1]: inactive
Potency [5]: inactive

COCOc1ccc(Br)cc1C(=O)C=Cc1ccc2c(c1)OCO2
Potency [16]: inactive

NS(=O)(=O)c1ccc(N=Nc2c(O)[nH]c3ccc(Br)cc23)cc1
Potency [1]: 11.6 µM (active)
Potency [5]: inactive

Cn1c(CNc2cccc(C(=O)NCc3ccccc3C(F)(F)F)c2)nnc1-c1ccncc1
Potency [1]: inactive
Potency [7]: 10.3 µM (active)

COc1c(-c2ccc3cc(NS(C)(=O)=O)ccc3c2)cc(-n2ccc(=O)[nH]c2=O)cc1C(C)(C)C
Potency [1]: inactive
Potency [5]: inactive
Potency [17]: 3.98 µM (active)
